Source: PubChem BioAssay (EPA / NIEHS)
Where “and” joins values, the source holds several entries; their conditions need not be identical. Identical values can stand only once. More than one record can exist for a structure, and the calls need not agree. Calls of active or inactive are those of the source. The calls were made as follows: active = hit-call score of the fitted dose curve at least 0.9, where 1 is the maximum; inactive = score below 0.9.

Columns and labels:
[1] = APR_HepG2_NuclearSize_72hr: Apredica 72-hour HepG2 Assay for Nuclear Size (AID 2282925); conditions: high-content imaging, actives raise or lower the signal
Method in brief: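 Read-out: nuclear diameter from Hoechst 33342 images (ArrayScan, 20x, six fields/well), via cell-cycle image analysis. HepG2 were dosed 0.39–200 uM for 72 hr in 0.5% DMSO. Bidirectional fit relative to DMSO.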

[2] = ATG_CRE_CIS: Attagene CIS-FACTORIAL HepG2 Assay for human cAMP Responsive Element (CRE) binding protein 3 (AID 2282926); conditions: HepG2 CRE cis-reporter, Attagene multiplexed mRNA; actives raise or lower the signal
Method in brief: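 Cells carrying cis-regulated reporter constructs respond through their own endogenous factors. After 24 h treatment, RNA is reverse-transcribed, amplified, labelled and sized by capillary electrophoresis; up- and down-regulation are both scored against vehicle.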

[3] = target: CCAAT/enhancer-binding protein beta (Homo sapiens) (UniProt P17676); test: ATG_C_EBP_CIS: Attagene CIS-FACTORIAL HepG2 Assay for human CCAAT/Enhancer Binding Protein (C/EBP) beta (AID 2282927); conditions: HepG2 Attagene cis-factorial transcription factor reporter; actives raise or lower the signal
Sequence of CCAAT/enhancer-binding protein beta (Homo sapiens) (P17676 whole entry, looked up): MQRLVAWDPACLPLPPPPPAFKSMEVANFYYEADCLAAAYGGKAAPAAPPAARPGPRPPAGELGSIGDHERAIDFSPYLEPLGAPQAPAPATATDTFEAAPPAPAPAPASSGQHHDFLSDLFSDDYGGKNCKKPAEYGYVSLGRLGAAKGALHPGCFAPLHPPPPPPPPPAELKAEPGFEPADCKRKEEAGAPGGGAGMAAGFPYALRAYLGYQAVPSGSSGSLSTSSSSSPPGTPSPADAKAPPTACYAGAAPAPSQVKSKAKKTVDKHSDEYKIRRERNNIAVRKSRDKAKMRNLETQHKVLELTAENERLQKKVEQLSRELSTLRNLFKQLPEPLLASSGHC
Method in brief: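 HepG2, transient MRTU transfection, 24 h treatment. RT-PCR plus CE fluorescence; DMSO negative control, bidirectional fit.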

[4] = ATG_CMV_CIS: Attagene CIS-FACTORIAL HepG2 Assay for human CMV (Internal Marker) (AID 2282928); conditions: HepG2 CMV promoter reporter, transcription factor profiling; actives raise or lower the signal;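 also: endpoint acts as a background internal control marker rather than a target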
Method in brief: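 24 h chemical treatment, HepG2 with transient multi-reporter transfection; RNA → oligo(dT) RT → PCR → 6-FAM extension → HpaI digest → CE fluorescence. Bidirectional fit, DMSO negative control.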

[5] = ATG_DR4_LXR_CIS: Attagene CIS-FACTORIAL HepG2 Assay for human Liver X Receptor (LXR), DR4 submotif (AID 2282929); conditions: HepG2 Attagene DR4 cis-reporter, mRNA transcription; actives raise or lower the signal
Method in brief: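 Transiently transfected HepG2 liver cells; cis-regulated reporters; 24 h dosing. RT-PCR plus CE read-out of reporter mRNA. DMSO baseline, bidirectional curve fitting.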

[6] = target: Aryl hydrocarbon receptor (Homo sapiens) (UniProt P35869); test: ATG_Ahr_CIS: Attagene CIS-FACTORIAL HepG2 Assay for human Aryl Hydrocarbon Receptor (Ahr) (AID 2282930); conditions: HepG2 AhR cis-factorial reporter transcription; actives raise or lower the signal
Sequence of Aryl hydrocarbon receptor (Homo sapiens) (P35869 whole entry, looked up): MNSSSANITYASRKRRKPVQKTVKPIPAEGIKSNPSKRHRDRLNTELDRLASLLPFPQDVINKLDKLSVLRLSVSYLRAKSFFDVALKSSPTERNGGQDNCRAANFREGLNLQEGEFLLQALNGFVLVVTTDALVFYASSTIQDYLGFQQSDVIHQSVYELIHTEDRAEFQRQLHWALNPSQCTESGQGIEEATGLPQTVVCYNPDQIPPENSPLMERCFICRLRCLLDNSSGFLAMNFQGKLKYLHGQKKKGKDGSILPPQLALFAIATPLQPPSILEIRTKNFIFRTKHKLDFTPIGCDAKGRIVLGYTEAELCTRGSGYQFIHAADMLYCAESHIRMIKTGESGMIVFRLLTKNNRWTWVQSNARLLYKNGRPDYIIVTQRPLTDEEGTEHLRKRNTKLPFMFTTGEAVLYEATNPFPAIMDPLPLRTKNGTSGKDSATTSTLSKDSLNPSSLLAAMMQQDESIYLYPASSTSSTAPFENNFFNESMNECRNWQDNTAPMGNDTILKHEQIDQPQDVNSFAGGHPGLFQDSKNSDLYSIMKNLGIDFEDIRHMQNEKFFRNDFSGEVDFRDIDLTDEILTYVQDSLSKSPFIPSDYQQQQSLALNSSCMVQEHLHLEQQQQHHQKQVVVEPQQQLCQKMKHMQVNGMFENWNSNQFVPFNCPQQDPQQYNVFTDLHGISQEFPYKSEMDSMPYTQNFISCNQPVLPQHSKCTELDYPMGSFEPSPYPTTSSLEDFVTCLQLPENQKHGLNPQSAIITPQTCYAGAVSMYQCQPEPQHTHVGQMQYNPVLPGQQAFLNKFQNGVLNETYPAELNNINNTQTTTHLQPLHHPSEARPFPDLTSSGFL
Method in brief: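 Endogenous factor activity is tracked through cis-promoter reporter units transfected into HepG2 cells. Transcript levels at 24 h are read by fluorescent RT-PCR and capillary electrophoresis, with activity in either direction scored relative to DMSO.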

[7] = ATG_AP_1_CIS: Attagene CIS-FACTORIAL HepG2 Assay for human Activator Protein 1 (AP-1) (AID 2282931); conditions: HepG2 Attagene cis-factorial AP-1 reporter mRNA; actives raise or lower the signal
Method in brief: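 We transfected HepG2 cells transiently with a set of cis-regulated reporter transcription units, dosed them for 24 h, and quantified reporter mRNA via RT-PCR and capillary electrophoresis, scoring gain or loss of signal relative to DMSO.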

[8] = ATG_AP_2_CIS: Attagene CIS-FACTORIAL HepG2 Assay for human Activator Protein 2 (AP-2) (AID 2282932); conditions: HepG2 AP-2 cis-reporter, Attagene transcription factor profiling; actives raise or lower the signal
Method in brief: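 Read-out: fluorescent reporter mRNA via RT-PCR and capillary electrophoresis, 24 h post-dose in transiently transfected HepG2. Endogenous factors drive cis-promoter reporters; gain or loss of signal fitted bidirectionally against DMSO.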

[9] = ATG_BRE_CIS: Attagene CIS-FACTORIAL HepG2 Assay for human Bone Morphogenetic Protein (BMP) Response Element (BRE) (AID 2282933); conditions: HepG2 BMP response element reporter, Attagene transcription factor profiling; actives raise or lower the signal
Method in brief: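 Multiplexed cis-reporter assay, HepG2, 24 h exposure. mRNA from reporter units quantified via RT-PCR/CE; DMSO baseline; bidirectional curve fit.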

[10] = target: Retinoic acid receptor alpha (Homo sapiens) (UniProt P10276); test: ATG_DR5_RAR_CIS: Attagene CIS-FACTORIAL HepG2 Assay for human Retinoic Acid Receptor Alpha (RARE), DR5 submotif (AID 2282934); conditions: HepG2 Attagene cis-factorial RARE DR5 reporter, mRNA; actives raise or lower the signal;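 as to AC50: reporter responds to endogenous RAR alpha beta and gamma in HepG2 not RARA alone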
Sequence of Retinoic acid receptor alpha (Homo sapiens) (P10276 whole entry, looked up): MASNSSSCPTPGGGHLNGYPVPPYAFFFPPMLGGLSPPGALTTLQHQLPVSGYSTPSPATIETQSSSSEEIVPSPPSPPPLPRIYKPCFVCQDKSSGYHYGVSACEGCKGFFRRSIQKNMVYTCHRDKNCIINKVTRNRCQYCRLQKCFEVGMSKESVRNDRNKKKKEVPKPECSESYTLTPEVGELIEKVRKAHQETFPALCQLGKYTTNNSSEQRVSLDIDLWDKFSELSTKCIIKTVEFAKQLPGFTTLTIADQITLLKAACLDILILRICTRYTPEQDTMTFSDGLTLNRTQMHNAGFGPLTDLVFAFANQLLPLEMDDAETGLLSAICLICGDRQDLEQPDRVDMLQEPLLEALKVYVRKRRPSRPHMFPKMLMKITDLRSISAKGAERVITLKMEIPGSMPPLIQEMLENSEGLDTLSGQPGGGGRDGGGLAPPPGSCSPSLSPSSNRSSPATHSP
Method in brief: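 After 24 h of chemical exposure, transiently transfected HepG2 cells were lysed for total RNA; the DR5-regulated reporter transcript was quantified via RT-PCR and capillary electrophoresis, with activity fitted bidirectionally against DMSO.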

[11] = target: Transcription factor E2F1 (Homo sapiens) (UniProt Q01094); test: ATG_E2F_CIS: Attagene CIS-FACTORIAL HepG2 Assay for human E2F Transcription Factor 1 (AID 2282935); conditions: HepG2 Attagene cis-reporter, E2F reporter RNA transcripts; actives raise or lower the signal
Sequence of Transcription factor E2F1 (Homo sapiens) (Q01094 whole entry, looked up): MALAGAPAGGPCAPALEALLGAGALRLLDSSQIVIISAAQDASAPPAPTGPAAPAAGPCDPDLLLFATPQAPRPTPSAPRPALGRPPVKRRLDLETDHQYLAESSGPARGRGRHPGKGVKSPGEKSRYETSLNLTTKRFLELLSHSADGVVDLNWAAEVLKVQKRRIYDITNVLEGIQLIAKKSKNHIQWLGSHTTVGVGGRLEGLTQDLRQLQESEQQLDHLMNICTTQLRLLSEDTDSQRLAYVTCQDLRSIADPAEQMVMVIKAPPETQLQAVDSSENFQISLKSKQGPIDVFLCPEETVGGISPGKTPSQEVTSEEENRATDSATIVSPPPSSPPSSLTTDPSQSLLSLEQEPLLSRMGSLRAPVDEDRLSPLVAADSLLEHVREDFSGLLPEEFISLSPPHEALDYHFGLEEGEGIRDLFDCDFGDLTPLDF
Method in brief: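 Transient MRTU transfection of HepG2; 24 h compound exposure; RNA → oligo(dT) RT → PCR → FAM label → HpaI cut → CE fluorescence. Gain/loss of signal fit against DMSO.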

[12] = ATG_E_Box_CIS: Attagene CIS-FACTORIAL HepG2 Assay for human Enhancer Box (E-box) (AID 2282936); conditions: HepG2 E-box cis-reporter transcription, actives raise or lower the signal
Method in brief: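 Transiently transfected HepG2, endogenous TF-driven reporters, 24 h dosing. Readout: RT-PCR plus capillary electrophoresis of fluorescent reporter fragments. Gain or loss of signal fitted bidirectionally against DMSO baseline.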

[13] = ATG_M_61_CIS: Attagene CIS-FACTORIAL HepG2 Assay for M61 Transcription Factor (Internal Marker) (AID 2282937); conditions: HepG2 Attagene CIS-FACTORIAL M61 internal marker reporter; actives raise or lower the signal
Method in brief: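 Multiplexed reporter mRNA assay, HepG2 human hepatoma cells, 24 h treatment. Signal: FAM-labelled, HpaI-digested RT-PCR fragments by CE. Fit: bidirectional, baseline DMSO.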

[14] = ATG_EGR_CIS: Attagene CIS-FACTORIAL HepG2 Assay for human Early Growth Response 1 (EGR1) (AID 2282938); conditions: HepG2 Attagene CIS-FACTORIAL EGR reporter mRNA; actives raise or lower the signal
Method in brief: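 Multiplexed cis-reporter system in human hepatoma HepG2 cells, transiently transfected. Cells are dosed for 24 h; reporter transcripts are amplified, fluorescently tagged and sized by capillary electrophoresis, with DMSO as negative control.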

[15] = ATG_M_19_CIS: Attagene CIS-FACTORIAL HepG2 Assay for M19 Transcription Factor (Internal Marker) (AID 2282939); conditions: HepG2 Attagene CIS-FACTORIAL M19 internal marker reporter; actives raise or lower the signal
Method in brief: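 Signals come from fluorescence of labelled reporter-specific PCR fragments resolved by capillary electrophoresis, following 24 h treatment of HepG2 cells transfected with cis-promoter reporter units; activity was fitted in both directions relative to DMSO.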

[16] = ATG_ERE_CIS: Attagene CIS-FACTORIAL HepG2 Assay for Estrogen Response Element (ERE) (AID 2282940); conditions: HepG2 ERE cis-reporter, Attagene RNA transcript; actives raise or lower the signal
Method in brief: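 Fluorescence of capillary-separated, FAM-labelled reporter cDNA fragments indicates reporter mRNA levels in HepG2 cells exposed to chemicals for 24 h. Transient transfection with cis-regulated units; data fitted in both directions against DMSO.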

[17] = ATG_Ets_CIS: Attagene CIS-FACTORIAL HepG2 Assay for human Erythroblast Transformation Specific (ETS) (AID 2282941); conditions: HepG2 ETS cis-reporter transcription, actives raise or lower the signal
Method in brief: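 Cis-regulated reporter mRNA induction in HepG2 (transient transfection), 24 h exposure, RT-PCR plus capillary electrophoresis detection; DMSO serves as negative control and baseline.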

[18] = target: Hepatocyte nuclear factor 3-beta (Homo sapiens) (UniProt Q9Y261); test: ATG_FoxA2_CIS: Attagene CIS-FACTORIAL HepG2 Assay for human Forkhead box A2 (FOXA2) (AID 2282942); conditions: HepG2 cis-reporter transcription factor activity, 24 h; actives raise or lower the signal
Sequence of Hepatocyte nuclear factor 3-beta (Homo sapiens) (Q9Y261 whole entry, looked up): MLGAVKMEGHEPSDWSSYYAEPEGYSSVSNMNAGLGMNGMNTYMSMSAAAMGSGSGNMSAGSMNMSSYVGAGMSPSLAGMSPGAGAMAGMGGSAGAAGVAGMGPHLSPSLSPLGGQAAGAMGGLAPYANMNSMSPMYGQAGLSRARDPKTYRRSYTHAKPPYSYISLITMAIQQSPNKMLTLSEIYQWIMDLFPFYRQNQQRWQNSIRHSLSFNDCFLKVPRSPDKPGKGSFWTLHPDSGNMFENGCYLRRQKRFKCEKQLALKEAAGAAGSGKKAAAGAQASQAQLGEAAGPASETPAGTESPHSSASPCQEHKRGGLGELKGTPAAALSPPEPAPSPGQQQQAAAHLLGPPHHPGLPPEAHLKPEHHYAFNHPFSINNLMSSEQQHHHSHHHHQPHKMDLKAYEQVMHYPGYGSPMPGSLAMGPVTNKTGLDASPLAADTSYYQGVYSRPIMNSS
Method in brief: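 Multiplexed cis-element reporter assay in transiently transfected HepG2. Twenty-four hours post-dosing, RNA was reverse-transcribed, amplified, FAM-labelled, HpaI-digested and separated by CE. Activity gain or loss relative to DMSO.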

[19] = ATG_FoxO_CIS: Attagene CIS-FACTORIAL HepG2 Assay for human Forkhead box O (FoxO) (AID 2282943); conditions: HepG2 Attagene cis-reporter, FoxO element, mRNA; actives raise or lower the signal
Method in brief: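 Transfected HepG2 reporter cells exposed to test chemical for 24 h; reporter RNA measured by reverse transcription, PCR and fluorescent capillary electrophoresis; curves fitted for increases and decreases against DMSO.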

[20] = ATG_GATA_CIS: Attagene CIS-FACTORIAL HepG2 Assay for human GATA Binding Protein (AID 2282944); conditions: HepG2 GATA cis-element reporter, Attagene multiplex mRNA; actives raise or lower the signal
Method in brief: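 After transfecting HepG2 cells with multiple cis-regulated reporter units, chemicals are dosed for 24 h; isolated RNA undergoes RT-PCR and fluorescent labeling before capillary electrophoresis, with activity expressed against DMSO.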

## CCCCCCCCC(=O)O
[1]
  outcome: inactive
[2]
  outcome: inactive
[3]
  outcome: inactive
[4]
  outcome: inactive
[5]
  outcome: inactive
[6]
  outcome: inactive
[7]
  outcome: inactive
[8]
  outcome: inactive
[9]
  outcome: inactive
[10]
  outcome: inactive
[11]
  outcome: inactive
[12]
  outcome: inactive
[13]
  outcome: inactive
[14]
  outcome: inactive
[15]
  outcome: inactive
[16]
  outcome: inactive
[17]
  outcome: inactive
[18]
  outcome: inactive
[19]
  outcome: inactive
[20]
  outcome: inactive

## O=c1c(-c2ccc(O)cc2)coc2cc(O)ccc12
[1]
  outcome: inactive
[2]
  outcome: inactive
[3]
  AC50: 100 µM (active) and 75.6 µM (active)
  outcome: inactive
[5]
  outcome: inactive
[6]
  AC50: 69.7 µM (active)
  outcome: inactive
[7]
  outcome: inactive
[8]
  outcome: inactive
[9]
  outcome: inactive
[10]
  outcome: inactive
[11]
  outcome: inactive
[12]
  outcome: inactive
[14]
  outcome: inactive
[15]
  outcome: inactive
[16]
  AC50: 410 nM (active) [middle of 4 runs]
[17]
  outcome: inactive
[18]
  outcome: inactive
[19]
  outcome: inactive
[20]
  outcome: inactive

## CC1=C(/C=C/C(C)=C/C=C/C(C)=C/C(=O)O)C(C)(C)CCC1
[1]
  outcome: inactive
[2]
  AC50: 52.4 µM (active) and 3.28 µM (active)
[3]
  AC50: 6.62 µM (active) and 193 nM (active)
[4]
  AC50: 75.8 µM (active)
  outcome: inactive
[5]
  AC50: 763 nM (active)
  outcome: inactive
[6]
  outcome: inactive
[7]
  AC50: 42 µM (active)
  outcome: inactive
[8]
  outcome: inactive
[9]
  outcome: inactive
[11]
  outcome: inactive
[12]
  outcome: inactive
[14]
  AC50: 21.5 µM (active)
  outcome: inactive
[15]
  outcome: inactive
[16]
  AC50: 112 nM (active)
  outcome: inactive
[17]
  outcome: inactive
[18]
  outcome: inactive
[19]
  AC50: 44.4 µM (active)
  outcome: inactive
[20]
  outcome: inactive

## CC#C[C@]1(O)CC[C@H]2[C@@H]3CCC4=CC(=O)CCC4=C3[C@@H](c3ccc(N(C)C)cc3)C[C@@]21C
[1]
  outcome: inactive
[2]
  AC50: 49.8 µM (active) and 47.6 µM (active) and 23.3 µM (active)
  outcome: inactive
[3]
  outcome: inactive
[4]
  AC50: 56.9 µM (active)
  outcome: inactive
[5]
  AC50: 10.4 µM (active) [middle of 4 runs]
[6]
  AC50: 6.86 µM (active) and 5.91 µM (active)
  outcome: inactive
[7]
  AC50: 27.6 µM (active) and 66.9 µM (active) and 63.5 µM (active)
  outcome: inactive
[8]
  AC50: 25.7 µM (active)
  outcome: inactive
[9]
  AC50: 22.4 µM (active) [middle of 4 runs]
[10]
  AC50: 7.96 µM (active)
  outcome: inactive
[11]
  outcome: inactive
[12]
  outcome: inactive
[13]
  outcome: inactive
[14]
  AC50: 9.86 µM (active) [middle of 4 runs]
[15]
  outcome: inactive
[16]
  outcome: inactive
[17]
  AC50: 8.92 µM (active)
  outcome: inactive
[18]
  AC50: 58.4 µM (active)
  outcome: inactive
[19]
  outcome: inactive
[20]
  outcome: inactive

## c1ccc2c(c1)ccc1ccccc12
[1]
  outcome: inactive
[2]
  outcome: inactive
[3]
  outcome: inactive
[4]
  outcome: inactive
[5]
  outcome: inactive
[6]
  outcome: inactive
[7]
  outcome: inactive
[8]
  outcome: inactive
[9]
  outcome: inactive
[10]
  outcome: inactive
[11]
  outcome: inactive
[12]
  outcome: inactive
[13]
  outcome: inactive
[14]
  outcome: inactive
[15]
  outcome: inactive
[16]
  outcome: inactive
[17]
  outcome: inactive
[18]
  outcome: inactive
[19]
  outcome: inactive
[20]
  outcome: inactive
